# Results as given in PMC4336329 (PLoS ONE, 2015).
# Out of some 310,000 compounds screened, about 14,000 (4.5%) showed an effect of 50% or more. Effects have a minus sign here. The entries come from a sample that favours strong results as a whole.
# Biological target: human ether-à-go-go-related gene (hERG) potassium channel (human, UniProt Q12809)
# Experiment: primary screen, population patch clamp on CHO cells stably expressing hERG; higher = less effect of the substance
# 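Note: peak tail current of the secondary pulse compared with the same well before compound.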
# human ether-à-go-go-related gene (hERG) potassium channel, sequence (Q12809 whole entry, looked up): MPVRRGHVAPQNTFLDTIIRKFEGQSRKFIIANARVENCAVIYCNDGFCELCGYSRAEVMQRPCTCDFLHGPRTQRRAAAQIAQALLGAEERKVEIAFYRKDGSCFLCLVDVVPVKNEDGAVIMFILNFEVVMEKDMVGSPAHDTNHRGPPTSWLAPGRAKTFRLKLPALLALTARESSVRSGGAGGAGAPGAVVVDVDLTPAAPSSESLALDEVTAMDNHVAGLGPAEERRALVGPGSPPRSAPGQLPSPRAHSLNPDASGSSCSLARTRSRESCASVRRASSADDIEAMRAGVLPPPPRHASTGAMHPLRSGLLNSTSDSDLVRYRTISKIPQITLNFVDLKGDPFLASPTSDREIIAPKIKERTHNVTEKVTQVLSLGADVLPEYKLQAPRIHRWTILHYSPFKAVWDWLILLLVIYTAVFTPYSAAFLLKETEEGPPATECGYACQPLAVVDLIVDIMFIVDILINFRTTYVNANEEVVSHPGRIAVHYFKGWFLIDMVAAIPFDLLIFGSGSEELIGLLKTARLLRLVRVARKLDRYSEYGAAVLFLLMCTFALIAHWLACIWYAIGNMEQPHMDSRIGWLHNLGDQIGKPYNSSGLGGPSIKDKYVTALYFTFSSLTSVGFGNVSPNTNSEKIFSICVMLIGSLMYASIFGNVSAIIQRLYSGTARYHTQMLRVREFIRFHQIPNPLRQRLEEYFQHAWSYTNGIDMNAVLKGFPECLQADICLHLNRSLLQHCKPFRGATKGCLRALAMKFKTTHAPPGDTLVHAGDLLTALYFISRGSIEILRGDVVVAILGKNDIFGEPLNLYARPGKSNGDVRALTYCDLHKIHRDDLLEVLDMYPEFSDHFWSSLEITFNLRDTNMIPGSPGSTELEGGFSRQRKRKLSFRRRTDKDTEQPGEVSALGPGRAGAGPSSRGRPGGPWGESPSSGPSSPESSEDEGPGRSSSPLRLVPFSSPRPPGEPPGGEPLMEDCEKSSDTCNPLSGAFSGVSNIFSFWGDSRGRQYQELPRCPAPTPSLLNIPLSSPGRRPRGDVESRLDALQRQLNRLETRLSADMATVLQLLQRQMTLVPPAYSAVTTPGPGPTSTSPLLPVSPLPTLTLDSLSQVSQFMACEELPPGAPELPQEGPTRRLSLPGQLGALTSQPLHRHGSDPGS
row,Compound,"hERG current change (%, negative = inhibition) at 10uM"
1,O=C(CN1CCN(Cc2ccc(F)cc2)CC1)Nc1nc2ccccc2s1,-69.3%
2,COc1ccccc1/C=N/NC(=O)c1ccc(CN2C(=O)c3cccc4cccc2c34)cc1,2.35%
3,CC(=O)c1ccc(NC(=O)C2=CC(c3ccco3)=NS(=O)(=O)N2C)cc1,-7.75%
4,Cc1ccc2c(c1)c1nnc(SCC(=O)Nc3ccc(N(C)C)cc3)nc1n2CC(=O)O,6%
5,O=[N+]([O-])c1cccc(S(=O)(=O)N2CCN(c3ccccn3)CC2)c1,4.57%
6,O=C(CSc1nc2c(sc3ccccc32)c(=O)n1Cc1ccco1)NCC1CCCO1 (stereo not shown),-13.9%
7,CCCc1c(O)nc(SCC(=O)NCc2ccco2)[nH]c1=O,27%
8,CCOC(=O)c1ccccc1NC1c2ccccc2C(=O)N1C1CCN(C(=O)OCC)CC1 (stereo not shown),-56.4%
9,O=C(NCc1ccccc1F)C1CCCN(S(=O)(=O)c2ccc(-n3cnnn3)cc2)C1 (stereo not shown),-1.94%
10,CC1CCCCN1C(=O)COC(=O)c1cc(-c2cccs2)nn1-c1ccccc1 (stereo not shown),0.387%
11,O=C(/C(=N\Nc1ccc([N+](=O)[O-])cc1)Sc1nnnn1-c1ccccc1)c1ccccc1,17.9%
12,COc1ccc(Cl)cc1NC(=O)COc1cccc(-n2cnnn2)c1,10.3%
13,CCCCCCCCCCOC(=O)Cn1c(COc2cccc(OC)c2)[n+](C)c2ccccc21.[Cl-],-76.7%
14,CCSc1nc(O)cc(=O)n1-c1ccc(OC)cc1,3.73%
15,CN(C(=O)CSc1nnc(-c2ccco2)n1Cc1ccccc1)C1CCS(=O)(=O)C1 (stereo not shown),-6.24%
16,NC(=O)Nc1cc(Cl)ccc1Cl,2.21%
17,CCOc1ccc(N(C(=O)c2cnccn2)C(C(=O)NC2CCCCC2)c2ccc(O)cc2)cc1 (stereo not shown),10.4%
18,CCCCn1c(=NC(=O)c2ccco2)c(C(=O)OCC)cc2c(=O)n3cccc(C)c3nc21,-81.6%
19,Cc1ccc(NC(=O)CCC(=O)Nc2ccc(C)cc2)cc1,12.2%
20,COc1cc(C2/C(=C(\O)c3ccc4c(c3)CC(C)O4)C(=O)C(=O)N2c2nnc(C)s2)cc(OC)c1OC (stereo not shown),9.14%
21,CCN1C(=O)C(CC(=O)NCCc2ccccc2)N(NC(=O)c2cccnc2)C1=S (stereo not shown),-21.1%

row,Compound,"hERG current change (%, negative = inhibition) at 10uM"
1,Clc1ccc2[nH]c3c(NCCCN4CCOCC4)ncnc3c2c1,-69.9%
2,Cc1nc(C(=O)NC2CC2)sc1C1(C)CC(c2ccccc2)=NO1 (stereo not shown),-8.63%
3,CCOC(=O)N1CCN(C(=O)C2CCN(S(=O)(=O)c3ccc(F)cc3)CC2)CC1,-19.3%
4,COC(=O)c1[nH]c2ccc(F)cc2c1NS(=O)(=O)c1ccc(F)c(C)c1,0.344%
5,COc1ccc(CN2CCCC(C(=O)c3ccc(Cl)cc3)C2)c(O)c1 (stereo not shown),-67.7%
6,CN(CCCOc1ccccc1Br)Cc1ccccc1,-22.1%
7,CN1C(=O)NC(c2ccccc2)(C(F)(F)F)S/C1=C(/C#N)c1nnc(N2CCOCC2)n1-c1ccccc1 (stereo not shown),-30.3%
8,COc1ccccc1/C=C/CN1CCC(Oc2ccc(C(=O)N3CCCCC3)cc2)CC1,-44.6%
9,CC(NCCC(Cc1ccccc1)c1ccco1)c1ccccc1 (stereo not shown),-22%
10,CNC(=O)C1CC(=O)N(Cc2ccc(OC)c(OC)c2)C(=Nc2ccc(OC)cc2)S1 (stereo not shown),-6.01%
11,COCC(=O)Nc1cc(=O)n(C)c(=O)n1C,4.94%
12,CN(c1ccc(OCC(=O)N2CCOCC2)cc1)S(=O)(=O)c1ccc(F)cc1,-9.15%
13,CCC(C)NC(=O)c1cnn2c1NC(c1cccs1)CC2C(F)(F)F (stereo not shown),-11.3%
14,Cc1ccc(S(=O)(=O)N(CCCO)CC(O)CON=C2c3ccccc3-c3ccccc32)cc1 (stereo not shown),14.4%
15,CCOC(=O)C1CCCN(S(=O)(=O)c2ccc3c(c2)NC(=O)CO3)C1 (stereo not shown),-1.47%
16,COc1cc(S(=O)(=O)NCc2cccnc2)ccc1F,-5.7%
17,CCc1nnc(NC(=O)CN2CCN(Cc3cccc(OC)c3)CC2)s1,-19%
18,Cc1c(C)n(C)c2ccc(C(=O)NCCCN3CCN(C)CC3)cc12,14.9%
19,COc1ccc(C(=O)Nc2ccccc2C(=O)NC(C)C)cc1OC,-6.82%
20,CCN(CC)P(=O)(c1n(CC)cc[n+]1CC)N(CC)CC.[I-],15.1%
21,O=[N+]([O-])c1cccc2c(N3CCOCC3)ccnc12,-17.6%

row,Compound,"hERG current change (%, negative = inhibition) at 10uM"
1,Cn1c(=O)c2cc(S(=O)(=O)NC(C(=O)Nc3cccc(F)c3)c3ccccc3)ccc2n(C)c1=O (stereo not shown),-7.01%
2,C=CCn1c(SCC(=O)N2CCCC2)nc2c([nH]c3ccccc32)c1=O,-29.6%
3,Cc1ccc(CSc2nnc3ccc(-c4ccncc4)nn23)cc1,-42.4%
4,COCCn1nnnc1CN(CCc1ccccc1)Cc1cc2cc(OC)ccc2[nH]c1=O,-47.8%
5,O=C1CSC(c2ccc(Cl)cc2)N1C1CCCCC1 (stereo not shown),-14.4%
6,C/C(=N/NC(=O)c1ccc(Cl)cc1Cl)c1cccnc1,16.4%
7,COc1ccc(OC)c(S(=O)(=O)N2CCN(CC(O)COc3ccc(C#N)cc3)CC2)c1 (stereo not shown),-66.2%
8,Cc1ccccc1N/N=C/c1ccc(N2CCOCC2)cc1,-2.55%
9,CN(Cc1nccs1)C(=O)c1ccc(OC2CCN(CCc3ccccc3)CC2)cc1,-58.9%
10,CCC(C#CCN1CCCCC1)(CC)OCCC#N,2.57%
11,COc1ccc(OC)c(-n2cc3c(=O)n(C)c(=O)n(C)c3c2)c1,-8.58%
12,N#Cc1c(NC(=O)c2cc([N+](=O)[O-])ccc2N2CCOCC2)sc2c1CCCC2,4.02%
13,O=C(CN1CCN(c2ccc(F)cc2)CC1)Nc1ccc(F)c(F)c1,-27.8%
14,COc1ccccc1/C=C/C=N/N1CCN(Cc2ccccc2)CC1,-8.94%
15,O=C(COC(=O)c1ccncc1)Nc1cc(Cl)ccc1Cl,6.07%
16,CC(N)C12CC3CC(CC(C3)C1)C2.Cl (stereo not shown),14.1%
17,O=c1[nH]c(CN2CCN(S(=O)(=O)/C=C/c3ccccc3)CC2)nc2ccccc12,-66.5%
18,Br.CCCCCCCCn1c2c(c(=N)c3c1CCC3)CCCC2,-76.1%
19,O=C(CCNS(=O)(=O)c1ccc(OC(F)(F)F)cc1)N1CCN(C/C=C/c2ccccc2)CC1,-81.5%
20,CCc1ccccc1NC(=O)C1CCN(C(=O)N2CCOc3ccccc32)CC1,1.77%
21,CC(=O)c1ccc(NCC(=O)N2CCN(S(=O)(=O)c3ccccc3)CC2)cc1,-5.61%

row,Compound,"hERG current change (%, negative = inhibition) at 10uM"
1,NS(=O)(=O)c1ccc(CNC(=O)CC23CC4CC(CC(C4)C2)C3)cc1,-5.69%
2,Cc1c(N=Cc2c(O)n(Cc3ccccc3)c(=O)[nH]c2=O)c(=O)n(-c2ccccc2)n1C,-5.81%
3,Cc1csc(NC(=O)CSc2nnc(-c3ccoc3C)n2CCc2ccccc2)n1,-59.7%
4,CCCN(CCC)CCCNC(=O)CC(C(=O)N1CCc2ccccc21)n1ccnc1 (stereo not shown),-0.225%
5,CC(C)CNC(=O)COc1ncnc2sccc12,-37.4%
6,CCOc1ccc(CNC(=O)CCC(=O)n2ncc3ccc(Cl)cc32)cc1,-1.82%
7,O=C1N=C(N2CCN(c3cccc4ccccc34)CC2)S/C1=C/c1cccs1,11.9%
8,Cc1oc(-c2cccc(Cl)c2)nc1CN1CCC(C(=O)NCc2cccnc2)CC1,-60.9%
9,CCN(CC)CCNc1nc(-c2ccc(OC)cc2)c(-c2ccc(OC)cc2)s1,-52.6%
10,CCOC(=O)c1c(C)oc2ccc(NS(=O)(=O)c3cccs3)cc12,6.47%
11,CCOc1ccc(NC(=O)NCCCN2CCCC2)cc1,-1.89%
12,CCN1CCN(CCCCOc2ccccc2F)CC1.O=C(O)C(=O)O,-9.65%
13,O=C(CN1CCN(c2cccc(C(F)(F)F)c2)CC1)N(C1CC1)C1CCS(=O)(=O)C1 (stereo not shown),-29.2%
14,Cn1cnc2c1c(=O)n(Cc1c(Cl)cccc1Cl)c(=O)n2C,-3.36%
15,CCN(CC)CCCNC(=O)CN1N=C(c2ccc(OC)cc2)CCC1=O,14.5%
16,Fc1ccc(CNCCC(Cc2ccccc2)c2ccco2)cc1 (stereo not shown),-54.3%
17,Cc1c(C(=O)Nc2ccccc2)c2cc(O)ccc2n1Cc1ccccc1,4.2%
18,CCn1cc(C(=O)N2CCN(c3ccccn3)CC2)c(=O)c2cc(S(=O)(=O)N3CCC(C)CC3)ccc21,-55.9%
19,CCc1ccc2oc(-c3ccc(NC(C)=O)cc3)nc2c1,10.7%
